Measurements from PubChem BioAssay (NCATS).
Records with an inconclusive call do not appear. The source made the active and inactive calls. Calls come from the whole dose curve; as a rule, active = well fitted curve in the direction sought with a large enough effect; inconclusive = small, poorly fitted or top-dose-only effect, or another doubt; inactive = no such curve, though single readings can be large; an effect the other way counts as inactive or inconclusive.

Legend:
[1] = Cell Viability - LYMP2-005 (AID 967); details: LYMP2-005 lymphoblastoid cell viability; series mostly up to 92.2 µM
In short: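 Steps: seed 2500 LYMP2-005 cells/well, incubate 5 h at 37 C, add compound, incubate 24 h at 37 C, add CellTiter-Glo, wait 30 min at RT, read luminescence. Concentration-response data fitted to Hill equation for AC50.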

[2] = MultiTox-Fluor Cytotoxicity Assay - LYMP1-002 - Live Cells (AID 955); details: LYMP1-002 lymphoblastoid live-cell protease fluorescence viability; series mostly up to 46.1 µM;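 note: cells exposed to compound for 16 hours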
In short: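 In this qHTS viability format, lymphoblastoid cells (LYMP1-002, human) received compound for 16 hr at 37 C. Fluorogenic GF-AFC cleavage by viable cells was detected at 405/510 nm after 1 h at room temperature.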

[3] = MultiTox-Fluor Cytotoxicity Assay - LYMP1-003 - Live Cells (AID 962); details: LYMP1-003 lymphoblastoid cells, MultiTox-Fluor live-cell protease fluorescence; series mostly up to 92.2 µM;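 note: cells exposed to compound for 16 hours at 37 °C; cytotoxic hits lower the live-cell protease signal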
In short: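 Human lymphoblastoid line LYMP1-003 in complete culture medium, treated 16 hr with titrated compounds. Viable cells quantified via cell-permeant GF-AFC substrate fluorescence; AC50 derived by Hill fitting.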

[4] = Cell Viability - LYMP1-003 - Assay at 24 hr (AID 963); details: LYMP1-003 lymphoblastoid cell viability; series mostly up to 92.2 µM
In short: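 The lymphoblastoid line was treated with titrated compounds for 24 hours, and viable cell number estimated from luciferase-based ATP luminescence.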

[5] = Cell Viability - LYMP1-003 - Assay at 40 hr (AID 964); details: LYMP1-003 lymphoblastoid viability; series mostly up to 92.2 µM; note: nearly all actives have a fitted effect of over 60% in size
In short: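 Acute toxicity is scored as a concentration-dependent loss of intracellular ATP in LYMP1-003 cells (2500/well, complete medium) after 40 hr at 37 C, measured by CellTiter-Glo luminescence; AC50 values derive from standard Hill modelling.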

[6] = Cell Viability - LYMP2-003 (AID 965); details: LYMP2-003 lymphoblastoid cell viability; series mostly up to 92.2 µM;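 note: cells exposed to compounds for 24 h before reading; nearly all actives have a fitted effect of over 50% in size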
In short: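 CellTiter-Glo luminescence (cellular ATP) after 24 h compound exposure at 37 C in complete medium; 2500 cells/well, 5 h settling beforehand. Concentration-response fitted to standard Hill equation for AC50. Tetraoctylammonium bromide served as positive control.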

[7] = Cell Viability - LYMP2-004 (AID 966); details: LYMP2-004 lymphoblastoid cell viability, qHTS; series mostly up to 92.2 µM; note: nearly all actives have a fitted effect of over 65% in size
In short: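 Viable-cell number estimated from ATP luminescence (CellTiter-Glo) in 2500 human lymphoblastoid cells/well after 24 hr at 37 C with compound. AC50 fitted to the standard Hill equation.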

[8] = biological target: Alpha-galactosidase (Coffea arabica) (UniProt Q42656); experiment: Counterscreen for Glucocerebrosidase Inhibitors: qHTS Assay for Coffee Bean alpha-Galactosidase at pH 4.5 (AID 957); details: purified coffee bean alpha-galactosidase, fluorogenic substrate; series mostly up to 76.9 µM
In short: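 Quantitative HTS of compounds (0.7 nM to 77 uM) against coffee bean alpha-galactosidase at pH 4.5, measuring 4-methylumbelliferone fluorescence released from 80 uM substrate.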

[9] = MultiTox-Fluor Cytotoxicity Assay - LYMP1-002 - Dead Cells (AID 960); details: LYMP1-002 lymphoblastoid cells, dead-cell protease fluorescence; series mostly up to 46.1 µM; note: nearly all actives have a fitted effect of over 60% in size
In short: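 Concentration-dependent increases in membrane-leaked protease activity are quantified in LYMP1-002 cells after 16 hr treatment; values are normalized against DMSO and tetraoctylammonium bromide (15 uM) controls and AC50 derived by Hill modeling.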

Measured: Potency

Sequence of Alpha-galactosidase (Coffea arabica) (Q42656 whole entry, looked up): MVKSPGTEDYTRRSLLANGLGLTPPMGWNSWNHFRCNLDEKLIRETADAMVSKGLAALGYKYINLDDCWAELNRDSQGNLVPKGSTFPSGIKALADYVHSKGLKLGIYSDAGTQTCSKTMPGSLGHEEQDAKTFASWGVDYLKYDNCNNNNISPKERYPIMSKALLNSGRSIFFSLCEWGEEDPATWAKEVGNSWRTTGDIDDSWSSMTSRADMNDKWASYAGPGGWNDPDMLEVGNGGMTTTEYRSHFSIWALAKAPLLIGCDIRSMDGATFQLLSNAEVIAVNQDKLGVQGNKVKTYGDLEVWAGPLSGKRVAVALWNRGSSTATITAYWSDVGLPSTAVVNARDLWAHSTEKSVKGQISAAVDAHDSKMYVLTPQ

O=[N+]([O-])c1c(Cl)c(Cl)cc(Cl)c1Cl
inactive: [1]

C=CC(=O)NCNC(=O)C=C
inactive: [1]

CC(C)(O)C(=O)Nc1ccc([N+](=O)[O-])c(C(F)(F)F)c1
inactive: [2] | [3] | [4] | [5] | [6] | [7] | [1]

COc1ccc(C(c2ccc(OC)cc2)C(Cl)(Cl)Cl)cc1
inactive: [2] | [3] | [4] | [5] | [6] | [7] | [1]

CCN1CCc2nc(N)oc2CC1
inactive: [8]

Cc1cccc(C#Cc2ccccc2)n1
inactive: [8]

O=[N+]([O-])c1c2ccccc2cc2ccccc12
inactive: [2] | [9] | [3] | [4] | [5] | [6] | [7] | [1]

CC#C[C@]1(O)CC[C@H]2[C@@H]3CCC4=CC(=O)CCC4=C3[C@H](c3ccc(N(C)C)cc3)C[C@@]21C
inactive: [8]

O=[N+]([O-])c1cc([N+](=O)[O-])c2ccccc2c1
inactive: [2] | [9] | [3] | [4] | [5] | [6] | [7] | [1]

CCOCCOC(C)=O
inactive: [2] | [3] | [4] | [5] | [6] | [7] | [1]

C[N+](C)(C)CC(=O)O
inactive: [8]

CC(C)c1ccc2c(c1)c(SC(C)(C)C)c(CC(C)(C)C(=O)O)n2Cc1ccc(Cl)cc1
inactive: [8]

CN(C)[C@@H]1C(=O)C(C(N)=O)=C(O)[C@@]2(O)C(=O)C3=C(O)c4c(O)cccc4[C@@](C)(O)[C@H]3[C@H](O)[C@@H]12
inactive: [2] | [9] | [3] | [4] | [5] | [6] | [7] | [1]

OCCCBr
inactive: [2] | [9] | [3] | [4] | [5] | [6] | [7] | [1]

CCn1cc(C(=O)O)c(=O)c2cc3c(cc21)OCO3
inactive: [8]

Nc1ccc(Sc2ccc(N)cc2)cc1
inactive: [2] | [9] | [3] | [4] | [5] | [6] | [7] | [1]

CCCCCCCCc1ccc(O)cc1
inactive: [2] | [9] | [3] | [4] | [6] | [7] | [1]

O=S(=O)(c1ccc(Cl)cc1)c1ccc(Cl)cc1
inactive: [2] | [9] | [3] | [4] | [5] | [6] | [7] | [1]

CS(=O)(=O)Nc1ccc([N+](=O)[O-])cc1Oc1ccccc1
inactive: [8]

CC(=O)Oc1ccccc1C(=O)O
inactive: [8]

O=C(O)COc1ccccc1
inactive: [2] | [9] | [3] | [4] | [5] | [6] | [7] | [1]

CCc1c(C)[nH]c2c1C(=O)C(CN1CCOCC1)CC2 (stereo not given)
inactive: [8]

Cc1cc(O)ccc1Cl
inactive: [2] | [9] | [3] | [4] | [5] | [6] | [7] | [1]

Nc1ccc(Cl)cc1
inactive: [2] | [9] | [3] | [4] | [5] | [6] | [7] | [1]

CCOP(=O)(NC(C)C)Oc1ccc(SC)c(C)c1 (stereo not given)
inactive: [2] | [9] | [3] | [4] | [5] | [6] | [7] | [1]

C1CCC(NC2CCCCC2)CC1
inactive: [2] | [9] | [3] | [4] | [5] | [6] | [7] | [1]

CCCCC(CC)COC(=O)c1ccccc1C(=O)OCC(CC)CCCC (stereo not given)
inactive: [2] | [3] | [4] | [5] | [6] | [7] | [1]

CCOC(=O)C1=C[C@@]2(CC)CCCN3CCc4c(n1c1ccccc41)[C@H]32
inactive: [8]

O=C(O)C(Cl)Cl
inactive: [2] | [9] | [3] | [4] | [5] | [6] | [7] | [1]

NCCS
inactive: [8]

COC(C)(C)CCCC(C)C/C=C/C(C)=C/C(=O)OC(C)C (stereo not given)
inactive: [2] | [9] | [3] | [4] | [5] | [6] | [7] | [1]

CCCCOC(=O)c1ccccc1C(=O)OCc1ccccc1
inactive: [2] | [3] | [4] | [5] | [6] | [7] | [1]

Nc1ccc(Cl)cc1N
inactive: [2] | [9] | [3] | [4] | [5] | [6] | [1]

CN(C)NC(=O)CCC(=O)O
inactive: [2] | [9] | [3] | [4] | [5] | [6] | [7] | [1]

CCN(CC)CCNC(=O)c1ccc(NC(C)=O)cc1
inactive: [8]

c1cc2ccc3cccc4ccc(c1)c2c34
inactive: [2] | [9] | [3] | [4] | [5] | [6] | [7] | [1]

C[C@]12C[C@H](O)[C@H]3[C@@H](CCC4=CC(=O)CC[C@@]43C)[C@@H]1CC[C@@H]2C(=O)CO
inactive: [8]

CC(C)(Sc1ccc(CCN(CCCCC2CCCCC2)C(=O)NC2CCCCC2)cc1)C(=O)O
inactive: [8]
